bovine MsrA act – bovine methionine sulfoxide reductase A activation; AID 602163; 360,000 tested, 0.3% active; purified bovine MsrA, absorbance read-out; activation, % at 10.6 µM; in the data active = activation above about 7.5%;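 also: 0% = vehicle and 100% = reference activator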
PG9 binder – binds the HIV-1 gp120 antibody PG9. AID 624416. TR-FRET gp120-PG9 antibody binding. inhibition, % at 6.7 µM. 360,000 tested, 0.43% active; in the data active = inhibition above about 8.5%
MsrA inh – bovine MsrA inhibition; purified bovine MsrA, absorbance read-out; inhibition, % at 15.5 µM; 360,000 tested, 0.75% active; in the data active = inhibition above about 4.5%;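 also: 0% = vehicle wells with enzyme and 100% = reference inhibitor wells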
sPLA2-III inh – Inhibits HGIII-sPLA2 liposome hydrolysis, primary screen; Q9NZ20; inhibition, % at 12.2 µM; QFRET BODIPY PC-A2 liposome hydrolysis, fluorescence; AID 743126; 370,000 tested, 0.56% active;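 active = inhibition above mean plus 3 SD of compounds lying within the high and low control bounds, cut at about 19% in these data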;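 also: 0% = median of test compound wells and 100% = no enzyme DMSO wells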
Target sequence (Q9NZ20 whole entry, looked up): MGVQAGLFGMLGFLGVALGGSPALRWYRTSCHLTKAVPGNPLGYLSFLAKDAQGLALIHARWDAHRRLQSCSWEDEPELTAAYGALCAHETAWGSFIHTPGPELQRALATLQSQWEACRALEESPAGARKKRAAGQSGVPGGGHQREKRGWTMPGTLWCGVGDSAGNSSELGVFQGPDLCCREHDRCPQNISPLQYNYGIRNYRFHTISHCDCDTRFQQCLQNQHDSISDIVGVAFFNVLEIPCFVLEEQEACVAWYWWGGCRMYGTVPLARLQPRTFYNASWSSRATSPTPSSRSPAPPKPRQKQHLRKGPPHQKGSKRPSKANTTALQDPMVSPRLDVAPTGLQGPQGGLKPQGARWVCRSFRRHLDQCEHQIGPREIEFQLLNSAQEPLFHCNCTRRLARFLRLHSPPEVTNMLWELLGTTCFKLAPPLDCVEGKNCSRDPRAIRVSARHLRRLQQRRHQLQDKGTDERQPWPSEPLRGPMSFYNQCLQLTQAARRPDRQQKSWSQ
rCAG binder – r(CAG) repeat RNA binding; TO-PRO-1 dye displacement fluorescence; inhibition, % at 3 µM; 370,000 tested, 1.3% active;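 active = inhibition above the plate cutoff, the mean of all test compounds on that plate plus 3 SD, cut at about 35% in these data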;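 also: 0% = DMSO alone and 100% = 100 µM mitoxantrone as full dye displacement; higher means more dye released from RNA so lower well fluorescence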
rCAG binder conf – r(CAG) RNA repeat binding, confirmation; shares compounds with rCAG binder; TO-PRO-1 dye displacement fluorescence; inhibition, % at 3 µM; 4,300 tested, 70% active; AID 652065;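 active = inhibition above a per-plate cutoff, the mean inhibition of sample wells plus 3 SD, cut at about 35% in these data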;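 also: loss of TO-PRO-1 fluorescence as compound displaces dye from 1x1 AA loop RNA; 0% = DMSO only wells and 100% = 100 µM mitoxantrone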
DNA CAG counter – counter-screen for rCAG RNA binders: DNA CAG dye complex inhibitors; shares compounds with rCAG binder; d(CAG) DNA oligo TO-PRO-1 dye displacement, fluorescence; inhibition, % at 3 µM; 4,300 tested, 94% active;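 active = inhibition above its plate's cutoff, the mean test-well inhibition plus 3 SD, cut at about 4.8% in these data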;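 also: 0% = DNA dye mix with DMSO and 100% = 100 µM mitoxantrone; hits displace the dye from DNA and so lower well fluorescence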
DNA CAG DR – DNA CAG dye complex inhibition, dose response counter-screen; shares compounds with rCAG binder; DNA CAG/GTC duplex TO-PRO-1 dye displacement fluorescence; IC50, µM; 250 tested, 20% active; AID 686960; in the data active = IC50 below about 10 µM
Numbers without * were called inactive; i = inactive; / = no result given; ! = repeats disagree. Only some compounds are listed: those with a hit (about 3.2% of all), similar ones and a draw of the others.

SMILES	bovine MsrA act	PG9 binder	MsrA inh	sPLA2-III inh	rCAG binder	rCAG binder conf	DNA CAG counter	others
O=[N+]([O-])c1ccc(Cl)c(S(=O)(=O)Nc2ccc(-c3ccc(N4CCCC4)nn3)cc2)c1	0.7	-1.0	0.0	-22.8	47.1*	39.3*	11.6*
COc1ccc(/C=C2/SC(=O)N(CCC(=O)Nc3ccc(S(=O)(=O)Nc4nccs4)cc3)C2=O)cc1	-4.6	0.6	4.5	-65.2	83.6*	82.2*	48.7*
CCn1c2ccccc2c2cc(C=NNC(=O)CSc3nc4ccccc4c(=O)n3-c3ccccc3)ccc21	/	/	/	-1.7	16.9	/	/
COc1ccc(CNC(=O)C[C@H]2C[C@H](C(=O)N(C(C)C)C(C)C)[C@@]3(C)c4[nH]c5cc(-c6ccco6)ccc5c4CCN3C2=O)cc1OC	-5.4	0.7	0.7	-6.0	5.3	/	/
CC(C)=C1C(=O)NN(c2ccc(C)c(Cl)c2)C1=O	-3.2	-1.5	-0.1	1.8	93.6*	22.9	8.1*
COc1ccc(/C=N/NC(=O)c2[nH]c3ccc(Br)cc3c2-c2ccccc2)c(C(=O)O)c1OC	-1.9	-0.8	2.6	-11.2	62.4*	77.2*	42.9*
COCC(=O)N1CCC(C(=O)NCC2COc3ccccc3O2)CC1 (stereo not given)	/	/	/	5.5	0.3	/	/
Cc1ccccc1NC(=O)[C@H]1CC(=O)O[C@@H]1c1ccccc1	/	/	/	3.9	2.1	/	/
Cc1c([N+](=O)[O-])cc(S(=O)(=O)Nc2ccc(-c3ccc(N4CCCC4)nn3)cc2)cc1[N+](=O)[O-]	-1.3	-2.3	0.2	-11.0	56.2*	65.2*	27.7*
Cc1cc(SCC(=O)c2ccc(O)c(O)c2)n2nc(C)c(-c3ccccc3)c2n1	-6.0	-0.1	-0.9	1.0	50.4*	67.2*	33.4*
CC1=Nc2ccccc2/C1=C\c1nc(-c2ccccc2)oc1O	-0.8	-1.0	0.0	-12.8	60.2*	37.0*	16.6*
COC(=O)[C@]12C[C@H](CC(=O)NCc3cccc4ccccc34)C(=O)N(CCC3=CCCCC3)C1=C[C@H](C1CCCC1)O[C@@H]2C	/	/	/	-18.3	5.1	/	/
Cc1cccc(S(=O)(=O)Nc2nc3ccccc3nc2NCc2ccco2)c1	-6.6	-2.0	2.5	-39.9	44.0*	32.3	7.3*
CCN(CC)S(=O)(=O)c1cccc(-c2n[nH]c(=S)n2C(C)COC)c1 (stereo not given)	-1.7	0.1	1.5	12.6	0.7	/	/
O=C(CC(C(=O)O)c1ccc(Cl)cc1Cl)c1ccc(Cl)cc1 (stereo not given)	-3.5	-1.0	0.3	-11.3	40.5*	21.1	3.6
COc1ccc(C(=O)N/N=C/c2sc3ccccc3c2O)cc1	-4.5	/	/	/	/	/	/
Cc1cc(N(C)C(=O)c2ccc3c(c2)S(=O)(=O)c2cc(Cl)ccc2C3=O)c(C(F)(F)F)o1	-3.1	-2.8	-0.8	2.3	3.9	/	/
CC(/C=C/c1ccc(N(C)C)cc1)=N/N=C1/NC(=O)CC(C(=O)Nc2ccc(Cl)cc2)S1 (stereo not given)	-8.7	-2.1	0.2	-15.8	41.2*	40.5*	14.5*
NS(=O)(=O)c1ccc(NC(=S)NC(=O)/C=C/c2ccco2)cc1	0.7	-3.3	1.5	-5.2	39.6*	23.5	10.8*
CC(=O)Nc1ccc(S(=O)(=O)Nc2nc3ccccc3nc2N2CCCC2)cc1	-2.8	-1.3	1.2	2.1	1.8	/	/
Cc1ccc2nc3cc([N+](=O)[O-])cc([N+](=O)[O-])c3cc2c1	-0.3	0.6	0.1	14.3	1.6	/	/
COc1ccc(/C=C2\SC(=O)N(CCC(=O)Nc3ccc(S(=O)(=O)Nc4nccs4)cc3)C2=O)cc1	-6.0	-1.8	3.6	-26.0	80.5*	79.2*	45.2*
CCOc1cc(/C=C2\C(=N)N3N=C(S(=O)(=O)CC)SC3=NC2=O)ccc1OC(=O)c1ccco1	-3.9	-2.3	1.6	-14.4	41.8*	84.4*	51.4*
COc1ccc(C(=O)OCCN2CCN(C3CN(Cc4cn(Cc5cccc(C)c5)nn4)S(=O)(=O)C3)CC2)cc1OC (stereo not given)	/	/	/	-8.0	3.1	/	/
CCOc1cc(/C=C2\SC(=S)N(C(C(=O)O)c3ccccc3)C2=O)ccc1O (stereo not given)	-4.1	-1.4	3.0	-15.5	65.8*	61.9*	25.4*
SMILES	bovine MsrA act	PG9 binder	MsrA inh	sPLA2-III inh	rCAG binder	rCAG binder conf	DNA CAG counter	others
Cc1cc(-c2nc3cccnc3s2)ccc1NS(=O)(=O)c1cccs1	-5.8	-0.1	3.5	-29.2	49.8*	37.1*	11.3*
C[C@H]1[C@@H](NCC2CCCCC2)CC[C@@]23CCCN2C(=O)CCC[C@@H]13	/	/	/	-3.6	/	/	/
CC(C)C[C@H](NC(=O)c1ccco1)C(=O)N1CCC[C@H]1C(=O)NCc1ccccc1	/	-0.7	-0.8	-1.4	2.0	/	/
Cc1cc(NS(=O)(=O)c2ccc(Nc3nc(-c4ccc(O)cc4)cs3)cc2)no1	-2.9	-5.4	0.3	-42.1	51.8*	33.3	9.7*
O=C(O)c1ccccc1Nc1cccc(OCc2ccc3ccccc3n2)c1	-1.9	-2.7	0.2	-39.2	70.3*	70.7*	30.9*	DNA CAG DR=i
O=C(O)COc1ccccc1/C=C1\SC(=O)N(Cc2ccc(F)cc2)C1=O	-1.9	-0.2	1.4	-13.7	37.1*	39.1*	5.0*
O=C(C(=O)N1CCC(CNC(=O)C2COc3ccccc3O2)CC1)c1cccs1 (stereo not given)	/	1.3	0.5	7.6	1.4	/	/
O=C(CCCCCN1C(=O)C2C3C=CC(C3)C2C1=O)Nc1ccc2ncccc2c1 (stereo not given)	/	/	/	5.2	1.2	/	/
COc1ccc(C(=O)NNC(=O)C(=O)/C=C(\O)c2ccc(C)cc2)cc1	-2.4	-2.1	0.4	2.9	47.1*	24.7	10.8*
CCOC(=O)Cc1c(Sc2ccccc2)c2cc(C)ccc2n1C	-1.8	-0.8	1.2	9.0	5.6	/	/
FC(F)(F)c1ccc(/C=N/n2c(COc3ccccc3)n[nH]c2=S)cc1	-2.4	0.9	-0.1	2.7	50.6*	37.2*	8.5*
CC(=O)Nc1nc(-c2ccc([N+](=O)[O-])cc2)cs1	-4.5	0.0	1.6	5.5	4.6	/	/
CC(C)COC(=O)N1CCCCC1c1cc(C(=O)NCc2cccnc2)no1 (stereo not given)	-1.9	0.6	-1.6	-3.7	1.9	/	/
O=C(OCC#CCSc1nnc(-c2cccc3ccccc23)o1)c1ccc(C(F)(F)F)cc1	/	/	/	-2.1	/	/	/
O=S1(=O)c2ccc(Br)cc2OC[C@@H](Cc2ccccc2)N1Cc1cn(Cc2ccc(Cl)cc2)nn1	/	/	/	8.4	5.9	/	/
COc1ccc(N2CCN(CCCNC(=O)CCc3cccc(Cl)c3)CC2)cc1	/	/	/	-1.3	-0.4	/	/
COc1ccc(-n2cccc2/C=C2\C(=N)N3N=C(C(C)C)SC3=NC2=O)cc1	-3.3	-0.7	-0.8	-13.4	28.2	/	/
COCCCn1c(=O)/c(=C\c2cccc(OC)c2OC)s/c1=C(/C#N)C(=O)Nc1ccc(C(=O)O)cc1	0.1	-3.6	2.3	-14.6	52.4*	73.0*	34.1*
Cc1ccccc1-c1cnc(C(O)c2ccc(-c3ccccc3)cc2)[nH]1 (stereo not given)	-5.0	-0.6	-1.6	-18.1	3.5	/	/
